# Source: paper PMC4336329 (PLoS ONE, 2015)
# The whole screen tested about 310,000 compounds, of which about 14,000 (4.5%) showed an effect of 50% or more. Effects have a minus sign here. The sample as a whole holds a higher share of strong results than the screen did.
# Molecular target: human ether-à-go-go-related gene (hERG) potassium channel (human, UniProt Q12809)
# Assay: primary screen, population patch clamp on CHO cells stably expressing hERG; higher = less effect of the substance
# 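Further: peak tail current of the secondary pulse compared with the same well before compound.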
# human ether-à-go-go-related gene (hERG) potassium channel, sequence (Q12809 whole entry, looked up): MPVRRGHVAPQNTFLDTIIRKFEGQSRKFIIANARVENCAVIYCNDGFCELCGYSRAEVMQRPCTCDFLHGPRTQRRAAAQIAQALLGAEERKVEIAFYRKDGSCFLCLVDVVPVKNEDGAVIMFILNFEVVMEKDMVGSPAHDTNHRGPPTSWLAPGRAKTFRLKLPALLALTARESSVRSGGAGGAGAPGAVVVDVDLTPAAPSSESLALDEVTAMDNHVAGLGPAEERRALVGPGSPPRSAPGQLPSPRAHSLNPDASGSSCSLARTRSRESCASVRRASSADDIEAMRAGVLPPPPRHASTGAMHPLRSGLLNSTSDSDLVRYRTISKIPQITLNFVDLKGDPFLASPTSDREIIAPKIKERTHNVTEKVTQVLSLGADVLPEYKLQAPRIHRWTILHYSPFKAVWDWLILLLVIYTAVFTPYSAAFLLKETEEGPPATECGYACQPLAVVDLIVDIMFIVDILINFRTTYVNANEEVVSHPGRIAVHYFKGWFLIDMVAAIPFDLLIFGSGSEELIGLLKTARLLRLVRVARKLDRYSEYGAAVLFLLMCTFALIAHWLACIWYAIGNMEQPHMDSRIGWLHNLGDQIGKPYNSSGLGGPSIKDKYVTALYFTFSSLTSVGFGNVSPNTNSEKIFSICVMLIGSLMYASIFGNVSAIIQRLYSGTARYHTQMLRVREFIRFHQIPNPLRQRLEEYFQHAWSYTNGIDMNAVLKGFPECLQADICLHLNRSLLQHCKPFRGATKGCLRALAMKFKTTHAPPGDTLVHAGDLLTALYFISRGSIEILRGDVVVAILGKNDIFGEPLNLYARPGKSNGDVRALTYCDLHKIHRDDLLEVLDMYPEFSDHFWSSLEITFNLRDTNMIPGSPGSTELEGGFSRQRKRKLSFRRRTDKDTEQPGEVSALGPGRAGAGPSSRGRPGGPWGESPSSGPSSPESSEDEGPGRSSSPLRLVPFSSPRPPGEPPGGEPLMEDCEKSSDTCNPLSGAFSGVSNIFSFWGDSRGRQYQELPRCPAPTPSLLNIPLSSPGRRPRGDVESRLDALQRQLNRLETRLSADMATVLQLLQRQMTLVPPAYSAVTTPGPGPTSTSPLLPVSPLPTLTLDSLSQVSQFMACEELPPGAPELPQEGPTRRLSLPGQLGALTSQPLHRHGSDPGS
row,SMILES,"hERG current change (%, negative = inhibition) at 10uM [%]"
1,COc1cc2ccccc2cc1C(=O)N(CCN(C)C)c1nc2c(F)cc(F)cc2s1.Cl,-10.1
2,O=C(O)C12C3CCCC1C32c1ccccc1 (stereo not shown),21.7
3,O=C(O)CN(Cc1ccco1)S(=O)(=O)c1ccccc1,11.6
4,COCCn1c(SCC(=O)Nc2ccccc2OC)nc2ccccc2c1=O,-40.1
5,C/C(=N/Nc1ccccc1[N+](=O)[O-])c1ccc([N+](=O)[O-])cc1,5.07
6,CCN(CC)S(=O)(=O)c1cccc(NC(=O)c2ccc(Br)cc2)c1,4.07
7,Cc1cc(-c2ccc(C)c(S(=O)(=O)N3CCN(C(=O)c4ccco4)CC3)c2)on1,-51.8
8,O=C(Nc1cccnc1)c1ccccc1-c1nc(-c2ccccc2F)no1,-16.4
9,COc1cccc(OC)c1C(=O)Nc1ccccc1N1CCCC1,-74.6
10,CCN(CC)Cc1c(O)ccc2occ(C(=O)c3ccccc3)c12,-72.6
11,CCCCOc1ccc(C(=O)Nc2ccc(N3CCN(C(=O)C(C)C)CC3)cc2)cc1,6.91
12,COc1ccc([C@@H]2[C@@H]3C(=O)N(C(C)(C)C)C(=O)[C@@H]3[C@]3(Cc4ccc(Cl)cc4)C(=O)N(c4ccc(Br)cc4)C(=O)N23)cc1,2.7
13,COCCN1C(=O)CC(NNC(=O)c2ccc(S(=O)(=O)N3CCCC3)cc2)C1=O (stereo not shown),10
14,O=C(Cc1ccccc1F)Nc1ccc(SC(F)F)cc1,14
15,Cc1cc(C)nc(SCc2nnc(SCC(N)=O)o2)n1,15.7
16,COc1cc(NC(=O)C23CC4CC(C2)CC(n2nnc(C)n2)(C4)C3)c(OC)cc1Cl,4.76
17,CC(C)(O)C#Cc1ccc(C(=O)N2CCN(c3ccc([N+](=O)[O-])cc3)CC2)cc1,-70.4
18,COc1ccccc1CN1CC(=O)N2CSC[C@H]2C1=O,10.3
19,O=C(c1ccco1)N1CCN=C1SCc1cccc(F)c1,-6.98
20,O=C(NC1CCCCC1)c1ccc(-c2cccc([N+](=O)[O-])c2)o1,12.4

row,SMILES,"hERG current change (%, negative = inhibition) at 10uM [%]"
1,Cn1c(CNC(=O)c2cccs2)nnc1SCC(=O)Nc1ccc(Cl)cc1,-35.4
2,CCCOC(=O)Nc1ccccc1C(N)=O,4.61
3,CC(C)N1CCN(Cc2nc3ccccc3s2)CC1CCO (stereo not shown),-37.6
4,Cc1cccc(NC(=S)NC2CCSc3ccccc32)c1 (stereo not shown),14.5
5,CC(Sc1nc(-c2ccccc2)cc(C(F)(F)F)n1)C(=O)NCc1ccco1 (stereo not shown),10.2
6,COc1ccc(C(CCN(Cc2ccc(OC)c(OC)c2)C(C)=O)C(C)C)cc1 (stereo not shown),-52.3
7,CN(C)C=O.Cc1ccc(S(=O)(=O)N(C)C)cc1NC(=S)Nc1ccc2[nH]c(=O)[nH]c2c1,76.2
8,CC(C)C(=O)NC(=S)Nc1ccccc1N1CCN(C(=O)c2ccc(Cl)cc2)CC1,-3.55
9,CS(=O)(=O)Nc1ccc(C(=O)Nc2ccccc2-c2ccccc2)cc1,-65.9
10,CC1CCN(C(=O)CSc2nc3c(c(=O)n(C)c(=O)n3C)n2C)CC1,10.5
11,CCCc1nn2c(=O)cc(CSCC(=O)Nc3ccccc3OC)nc2s1,14.8
12,O=C(Nc1ccc(S(=O)(=O)Nc2ccccn2)cc1)c1ccc(Cl)cc1Cl,2.92
13,CCCNCc1cc(OC)c(OCC(=O)NCCc2ccccc2)cc1Br,-38.1
14,Cc1ccc(S(=O)(=O)N2CCN(CC(=O)Nc3ccc(N4CCOCC4)cc3)CC2)cc1C,-11.5
15,Cc1ccc(C(=O)NC2CC3CCCC(C2)N3Cc2ccccc2)cc1 (stereo not shown),-40.4
16,Cc1cnn(-c2cc(N/N=C/c3ccc(F)cc3)ncn2)c1,5.69
17,CCOC(=O)N1CCN(C(=O)CCC2CCCC2)CC1,9.89
18,CCn1ccnc1CN1CCc2c([nH]c3ccccc23)C1CC(C)C (stereo not shown),-67.9
19,COc1ccc(C(=O)N(Cc2ccccc2)c2cccc(C)c2)cc1S(=O)(=O)N1CCOCC1,-35.8
20,COc1ccc(C(=O)N2CCN(Cc3ccccn3)CC2)cc1.O=C(O)C(=O)O,-5.82

row,SMILES,"hERG current change (%, negative = inhibition) at 10uM [%]"
1,CC(=O)N(CN1C(=O)CCC1=O)c1cccc(Cl)c1,-17
2,CSc1ccccc1NC(=O)CN(C1CCCCC1)S(C)(=O)=O,-1.49
3,CCOC(=O)c1ccc(N2CN(CC)CNC2=S)cc1,7.25
4,COc1ccc2nc(NC(=O)c3cc(S(=O)(=O)N4CCOCC4)ccc3C)sc2c1,1.72
5,Cn1c(NC(=O)c2ccc(F)cc2)nc2ccccc21,21.5
6,CC(=O)Nc1ccc(NC(=O)COC(=O)Cc2c[nH]c3ccccc23)cc1,10.2
7,COc1ccc(OC2CCN(S(=O)(=O)c3ccc(C(C)=O)cc3)CC2)cc1,-19.7
8,Nc1nc(CN2CCN(c3ccccc3F)CC2)nc(N2CCCc3ccccc32)n1,-11.7
9,CC1CCCN(CCC(=O)c2ccc(Br)cc2)C1.Cl (stereo not shown),-64.4
10,O=C(Nc1ccc(-c2nc3ccccc3s2)c(O)c1)C1=COCCO1,-73.1
11,CCC(=O)c1ccccc1OCCCN1CCC(Cc2ccccc2)CC1.O=C(O)C(=O)O,-78.5
12,COCCNCCCCOc1ccc(Br)cc1C.O=C(O)C(=O)O,-36.7
13,O=C(CN1C(=O)CSc2ccc(S(=O)(=O)N3CCOCC3)cc21)NCc1cccnc1,6.4
14,O=C(NCCCN1CCc2ccccc2C1)Nc1ccc(Cl)cc1,-65.5
15,O=C(Nc1ccc(-c2nnc3n2CCCCC3)cc1)c1cc2ccccc2o1,-71.8
16,CCn1c(CCNC(=O)c2cccs2)nnc1SCC(=O)Nc1ccc(Cl)cc1,-49.7
17,O=C(Nc1cccc(Cl)c1)c1nc[nH]c1C(=O)N1CCN(c2ccccc2)CC1,8.06
18,CC(=O)C(Sc1ccc2nnc(-c3ccc(F)cc3)n2n1)C(C)=O,8.13
